Source: PubChem (several laboratories)
GDH-TPI counter: counter-screen for M. tuberculosis FBA inhibitors: GDH-TPI coupled enzymes; hit rate 1.2% among 360,000; AID 588335; inhibition, % at 4.8 µM; GDH-TPI coupled enzyme counterscreen, NADH absorbance; in the data active means inhibition above about 30%
Mtb UGM inh: blocks M. tuberculosis UGM enzyme | AID 504406 | P9WIQ1 | inhibition, % at 10 µM | hit rate 0.06% among 320,000 | purified UGM, fluorescence polarization probe displacement; in the data active means inhibition above about 10%, passing the limit was not always enough
Target sequence (P9WIQ1 whole entry, looked up): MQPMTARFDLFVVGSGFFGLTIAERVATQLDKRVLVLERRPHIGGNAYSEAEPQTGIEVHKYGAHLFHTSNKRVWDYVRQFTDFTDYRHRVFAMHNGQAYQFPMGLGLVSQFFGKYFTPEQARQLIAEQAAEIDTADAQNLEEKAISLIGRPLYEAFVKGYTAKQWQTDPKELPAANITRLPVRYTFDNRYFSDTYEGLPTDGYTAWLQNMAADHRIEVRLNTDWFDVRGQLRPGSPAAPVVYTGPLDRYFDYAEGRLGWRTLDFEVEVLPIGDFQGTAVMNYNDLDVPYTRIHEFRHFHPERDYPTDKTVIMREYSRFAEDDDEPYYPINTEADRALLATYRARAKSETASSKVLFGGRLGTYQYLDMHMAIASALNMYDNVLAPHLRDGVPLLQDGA
Mtb FBA inh: inhibitors of M. tuberculosis fructose-bisphosphate aldolase; purified M. tuberculosis FBA, fluorescence read-out; P9WQA3; AID 588726; hit rate 2.3% among 360,000; inhibition, % at 1 µM; in the data active means inhibition above about 27%
BH1578 lux ind: inducers of Vibrio cholerae quorum light production without autoinducers | V. cholerae BH1578 lux reporter, luminescence, 6 h | activation, % at 18.7 µM | hit rate 0.16% among 350,000 | AID 588436; in the data active means activation mostly above about 9.7%, no sharp cut-off
Rv3671c protease: inhibits the M. tuberculosis serine protease Rv3671c | hit rate 0.048% among 320,000 | P9WHR9 | inhibition, % at 5.96 µM; in the data active means inhibition above about 38%;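 further: extracellular domain of Rv3671c used as enzyme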
RecA intein inh: inhibitors of M. tuberculosis RecA intein splicing; P9WHJ3; cell-free RecA intein splicing, fluorescence; inhibition, % (no concentration beside the values); hit rate 0.75% among 290,000; AID 2221; in the data active means inhibition above about 30%
Numbers stand for hits; n = inactive; x = no result shown; + = active, no number. In the library only some 4.1% were active in any assay of this set; here they are far more common.

SMILES	GDH-TPI counter	Mtb UGM inh	Mtb FBA inh	BH1578 lux ind	Rv3671c protease	RecA intein inh
Nc1ccc2nonc2c1[N+](=O)[O-]	n	23.1	n	n	n	x
COc1ccc(C(=O)Nc2c(N)nc(SCC(=O)NCC3CCCO3)[nH]c2=O)cc1OC (configuration not stated)	n	n	n	n	n	n
CCOc1cccc(/C=N/NC(=S)Nc2ccccc2[N+](=O)[O-])c1O	n	n	n	n	n	n
COc1ccc(C=NNC(=S)NN=Cc2ccc(OC)c(OC)c2)cc1OC	63.8	x	n	n	x	x
Cc1ccc(C)c(N2CCN(S(=O)(=O)c3c(C)noc3/C=C/N(C)C)CC2)c1	36.1	x	n	n	n	n
C[C@@H]1CN([C@H](C)CO)C(=O)CCCn2nncc2CO[C@H]1CN(C)S(=O)(=O)c1ccc(-n2cccn2)cc1	n	x	n	n	x	x
O=C(Nc1ccccc1OC(F)F)c1ccccc1	n	n	n	n	n	n
Cc1c(Cl)cccc1Nc1ccccc1C(=O)O	n	n	n	n	n	n
CN1C(=C2C(=O)OC(C)(C)OC2=O)Sc2ccccc21	46	n	n	n	n	n
COc1cc(/C=C/C(=O)Nc2ccc(S(=O)(=O)Nc3onc(C)c3C)cc2)cc(OC)c1OC	39.1	x	n	n	x	x
Cc1nc2nc(-c3cccs3)[nH]c2cc1Br	53	n	n	n	n	n
COc1ccc(/C=N/NC(=O)c2nnn(-c3nonc3N)c2-c2cccs2)c(OC)c1	46	n	n	n	n	n
Cc1ccc(C(=O)N2CCC3(CC2)NCCc2[nH]cnc23)cc1C	n	n	n	n	n	n
O=C(N=Nc1c(O)[nH]c2ccccc12)c1ccc(CN2CCOCC2)cc1	n	n	n	n	n	n
COc1ccc(CNC(=O)C2CCCN(S(=O)(=O)c3c(C)noc3/C=C/N(C)C)C2)cc1 (configuration not stated)	n	n	n	n	n	n
Cn1c(CC(O)c2nc3ccccc3n2C)nc2ccccc21 (configuration not stated)	n	x	n	n	x	x
CCc1ccc(CN2CCCC(CNC(=O)c3cccc(OC)c3OC)C2)cc1 (configuration not stated)	n	n	n	n	n	n
CN(C(=O)c1cc2c(=O)n3ccccc3nc2n1C)C1CCCCC1	n	n	+	n	n	n
C=CC(=O)N1C/C(=C/c2ccccc2)C(=O)/C(=C\c2ccccc2)C1	32	x	n	n	x	x
CC(=O)Nc1nc(-c2ccccc2)cc(-c2ccco2)c1C#N	n	n	+	n	n	x
COc1cc2c(cc1OC)C(c1ccc(Cl)cc1)=NCC2	n	n	n	n	n	n
C=CCOc1ccc(/C=C/C(=O)OCC(=O)N(C)CC(=O)Nc2ccccc2Cl)cc1	n	n	n	n	n	n
COC(=O)C1C2c3ccccc3OC1(C)N=c1s/c(=C/c3cn(C)nc3C)c(=O)n12 (configuration not stated)	55	n	n	n	n	n
CCCCn1nc2cc(C(=O)NCc3cc(C(F)(F)F)cc(C(F)(F)F)c3)ccc2c1OC	n	n	n	n	n	n
O=C(CSc1nnc2n1CCCN2)c1ccc(Cl)cc1	n	n	n	32	n	n
SMILES	GDH-TPI counter	Mtb UGM inh	Mtb FBA inh	BH1578 lux ind	Rv3671c protease	RecA intein inh
Cc1c(N=Cc2nc3ccccc3n2C)c(=O)n(-c2ccccc2)n1C	43	n	n	n	n	n
CN(NC1OC(=O)c2ccccc21)c1ccc(Cl)cc1[N+](=O)[O-] (configuration not stated)	38.8	n	n	n	n	n
COc1cc2c(cc1OC)-c1cc(Nc3ccc4c(c3)OCCO4)nc(=O)n1CC2	36	n	n	n	n	n
Cc1ccc2nc(-c3ccc(NC(=O)c4ccco4)cc3)[nH]c2c1	54	n	n	n	n	n
CC/C(=N\NC(=O)CNC(=O)/C=C/c1ccco1)c1ccccc1	n	n	n	17	n	x
CCN(C[C@H]1N[C@@](C)(C(=O)OC)[C@H]2C(=O)N(C)C(=O)[C@@H]12)C(=O)Nc1ccc(Cl)cc1	n	n	n	n	n	x
CNC(=O)/C(C#N)=C/c1c(N(Cc2ccccc2)Cc2ccccc2)nc2c(C)cccn2c1=O	n	n	n	n	n	31.0
CCn1c(=O)c2sccc2n(CC(=O)NC2CCCC2)c1=O	n	n	n	n	n	n
CCC(NC(=O)OC(C)(C)C)C(=O)Oc1cc(C)cc2oc(=O)c3c(c12)CCC3 (configuration not stated)	n	n	n	n	n	n
CCOC(=O)c1nc(Nc2ccc(C)cc2)c2ccccc2n1	34	n	n	n	n	n
Cc1nc(/C=C\C(=O)O)c2cc(C)oc2n1	n	n	+	n	n	n
O=C(O)C(Oc1ccc2c(-c3ccccc3)cc(=O)oc2c1)c1ccccc1 (configuration not stated)	n	n	n	n	n	n
CCCCc1cc(=O)oc2cc(O)cc(O)c12	n	n	128.8	n	n	n
O=c1[nH]c(/C=C\c2ccc(O)cc2)nc(O)c1[N+](=O)[O-]	41	n	n	n	n	n
COc1ccc2c(c1)[nH]c1c(=O)n(CCN3CCOCC3)cnc12	n	n	n	n	n	n
CCOC(=O)C1=C(N)N2C(=O)CSC2=C(C(=O)OC)C1	n	n	n	59.7	n	n
COc1ccc(-c2cc(=O)oc3cc(O)ccc23)cc1	n	n	n	n	n	n
N#C/C(=C\c1ccc([N+](=O)[O-])o1)c1nc2ccccc2[nH]1	x	n	x	x	n	n
Cc1noc(/C=C/N(C)C)c1S(=O)(=O)N(C)CC(=O)NC1CCCCC1	51.3	n	n	n	n	n
CCCCn1c(N)c(N(CCOC)C(=O)c2cnc(C)cn2)c(=O)[nH]c1=O	n	n	n	n	n	n
CCCS(=O)(=O)NC(=O)C1(C)CCCN(C(=O)c2cccc(OC(F)(F)F)c2)C1 (configuration not stated)	n	x	n	n	x	x
O=C(/C=C/c1ccccc1)NC(=O)c1ccccc1O	n	n	n	n	n	n
Cc1c(N=Cc2nc3ccccc3[nH]2)c(=O)n(-c2ccccc2)n1C	42	n	n	x	n	n
C[C@@H]1C(c2ccc(F)cc2)=NN(c2ccccc2)[C@H]1C(=O)N1CCOC1=O	n	x	n	n	x	x
COc1ccc(-c2c(-c3ccc4c(c3)OCO4)c3ccccc3n2C)cc1	n	x	n	n	x	x
SMILES	GDH-TPI counter	Mtb UGM inh	Mtb FBA inh	BH1578 lux ind	Rv3671c protease	RecA intein inh
CCOCCCNc1nc2nc3ccc(C)cn3c(=O)c2cc1C(=O)NCC1CCCO1 (configuration not stated)	n	n	+	n	n	n
COc1ccc(-c2cnc3c(NC(C)=O)cc(-c4cccc(C(=O)N(C)C)c4)cn23)cc1OC	n	x	n	n	x	x
CC1C(=O)N2CCCc3cc(S(=O)(=O)N(C)c4ccccc4)cc1c32 (configuration not stated)	n	n	n	n	n	n
Cc1cc(C)c(CN2CCN(C(=O)CC[C@H]3O[C@@H](n4cnc5c(NC(=O)c6ccccc6)ncnc54)[C@H](O)[C@@H]3O)CC2)c(C)c1	x	x	n	x	x	x
CCCCc1cc(=O)oc2cc(C)cc(OC(C)C(=O)O)c12 (configuration not stated)	n	n	133.7	n	n	n
Cc1cc(C(=O)NCc2cccs2)no1	n	n	n	n	n	n
COc1ccc2cc3c(nc2c1)OCC3	n	n	n	n	n	n
O=C(NC(=S)NC1CCN(Cc2ccccc2)CC1)c1ccc(F)cc1	n	n	+	n	n	n
COc1ccc(C2c3ccc(O)cc3Oc3ncn4nc(-c5ccccn5)nc4c32)cc1OC (configuration not stated)	n	n	n	n	n	n
O=C(N/N=C/c1ccc(N2CCOCC2)cc1)c1ccccn1	67	n	n	n	n	n
CCc1cc(-c2nnn(-c3cc(C(C)C)ccc3C)c2CC)ccc1-c1cn(CCc2c[nH]c3ccccc23)nn1	n	x	n	n	x	x
